Laboratory results as given in PubChem BioAssay AID1159580 (chemical genetic matrix, 2015).
Screen size: about 5,500 compounds; about 2,000 (36%) were called active. Not shown: some 18% with an inconclusive outcome. Cut-off read from the data, not from the text of the source: active = normalized growth mostly below about 0.91 (no sharp cut-off); inconclusive = no clear call, values can overlap the other calls; inactive = mostly above about 0.92. Some of the results follow.

Experiment: chemical genetic growth profiling, strain panel (AID 1159580);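 note: tested at 20 µM; growth read once vehicle control cultures reached saturation at 30 °C; 1 = growth at the plate median or of vehicle wells; lower values mean less growth of the strain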
Conditions: S. cerevisiae deletion strains, growth OD
[1] = locus YAL013W, strain DEP1, stronger effect = lower value
[2] = locus YBR229C, strain ROT2, stronger effect = lower value
[3] = locus YDL101C, strain DUN1, stronger effect = lower value
[4] = locus YGR078C, strain PAC10, stronger effect = lower value
[5] = locus YJL187C, strain SWE1, stronger effect = lower value
[6] = locus YJR043C, strain POL32, stronger effect = lower value
[7] = locus YJR075W, strain HOC1, stronger effect = lower value
[8] = locus YKL190W, strain CNB1, stronger effect = lower value
[9] = locus YLR039C, strain RIC1, stronger effect = lower value
[10] = locus YLR262C, strain YPT6, stronger effect = lower value
[11] = locus YMR263W, strain SAP30, stronger effect = lower value
[12] = locus YNL153C, strain GIM3, stronger effect = lower value
[13] = locus YNL322C, strain KRE1, stronger effect = lower value
[14] = locus YPL055C, strain LGE1, stronger effect = lower value
[15] = locus YPL241C, strain CIN2, stronger effect = lower value

Measured: normalized growth

CC1(C)C(O)CC(=O)C2(C)C1CC(O)C1(C)C2CCC2(C)C(c3ccoc3)OC(=O)C3OC321 (stereo unspecified)
inactive: [1] 1 | locus YAL021C, strain ccr4, stronger effect = lower value 0.99 | locus YAL026C, strain drs2, stronger effect = lower value 1.02 | locus YAL030W, strain snc1, stronger effect = lower value 1 | locus YBL061C, strain skt5, stronger effect = lower value 1 | locus YBR009C, strain hhf1, stronger effect = lower value 0.999 | locus YBR021W, strain FUR4, stronger effect = lower value 0.931 | locus YBR023C, strain chs3, stronger effect = lower value 0.99 | locus YBR171W, strain sec66, stronger effect = lower value 0.995 | [2] 1 | locus YBR231C, strain swc5, stronger effect = lower value 0.999 | locus YBR279W, strain paf1, stronger effect = lower value 0.997 | locus YCL011C, strain gbp2, stronger effect = lower value 1 | locus YCL016C, strain dcc1, stronger effect = lower value 1.01 | locus YCL029C, strain bik1, stronger effect = lower value 1 | locus YCL061C, strain MRC1, stronger effect = lower value 0.993 | locus YCL069W, strain vba3, stronger effect = lower value 1.03 | locus YCR088W, strain abp1, stronger effect = lower value 0.989 | locus YDL005C, strain med2, stronger effect = lower value 0.99 | locus YDL035C, strain GPR1, stronger effect = lower value 0.989 | locus YDL040C, strain nat1, stronger effect = lower value 0.997 | locus YDL074C, strain BRE1, stronger effect = lower value 0.976 | [3] 1.01 | locus YDL185W, strain tfp1, stronger effect = lower value 1.02 | locus YDL192W, strain arf1, stronger effect = lower value 0.988 | locus YDR001C, strain nth1, stronger effect = lower value 0.999 | locus YDR069C, strain doa4, stronger effect = lower value 1 | locus YDR101C, strain arx1, stronger effect = lower value 1 | locus YDR137W, strain rgp1, stronger effect = lower value 0.997 | locus YDR159W, strain sac3, stronger effect = lower value 0.973 | locus YDR162C, strain NBP2, stronger effect = lower value 1 | locus YDR195W, strain ref2 0.939 | locus YDR297W, strain sur2, stronger effect = lower value 0.985 | locus YDR318W, strain mcm21, stronger effect = lower value 1 | locus YDR334W, strain swr1, stronger effect = lower value 0.998 | locus YDR335W, strain msn5, stronger effect = lower value 1 | locus YDR388W, stronger effect = lower value 1.01 | locus YDR392W, strain spt3, stronger effect = lower value 0.989 | locus YDR502C, strain sam2, stronger effect = lower value 1.02 | locus YEL003W, strain gim4, stronger effect = lower value 0.997 | locus YEL037C, strain rad23, stronger effect = lower value 1.02 | locus YEL061C, strain CIN8 (second series), stronger effect = lower value 0.995 | locus YER015W, strain faa2, stronger effect = lower value 1 | locus YER016W, strain bim1, stronger effect = lower value 1 | locus YER110C, stronger effect = lower value 1.01 | locus YER111C, strain swi4, stronger effect = lower value 0.99 | locus YER155C, strain BEM2 (second series), stronger effect = lower value 0.998 | locus YER155C, strain BEM2, stronger effect = lower value 1 | locus YER167W, strain BCK2, stronger effect = lower value 0.998 | locus YFR010W, strain ubp6, stronger effect = lower value 1.01 | locus YGL078C, strain dbp3, stronger effect = lower value 1.03 | locus YGL086W, strain mad1, stronger effect = lower value 1 | locus YGL167C, strain pmr1, stronger effect = lower value 1.01 | locus YGL173C, strain kem1, stronger effect = lower value 0.994 | locus YGL227W, strain vid30, stronger effect = lower value 0.986 | locus YGL240W, strain doc1, stronger effect = lower value 0.973 | locus YGL248W, strain PDE1, stronger effect = lower value 1 | locus YGL253W, strain hxk2, stronger effect = lower value 1 | [4] 1.01 | locus YGR135W, strain pre9, stronger effect = lower value 1.03 | locus YGR229C, strain SMI1, stronger effect = lower value 1.12 | locus YGR252W, strain gcn5, stronger effect = lower value 0.986 | locus YHR013C, strain ard1, stronger effect = lower value 0.996 | locus YHR027C, strain rpn1, stronger effect = lower value 0.987 | locus YHR079C, strain IRE1 (second series), stronger effect = lower value 1.01 | locus YHR094C, strain hxt1, stronger effect = lower value 1.01 | locus YHR129C, strain ARP1, stronger effect = lower value 0.999 | locus YHR142W, strain chs7, stronger effect = lower value 1.02 | locus YHR200W, strain rpn10, stronger effect = lower value 1 | locus YIL066C, strain RNR3, stronger effect = lower value 0.995 | locus YIL073C, strain SPO22, stronger effect = lower value 1.05 | locus YIL125W, strain kgd1, stronger effect = lower value 1 | locus YIR030C, strain dcg1, stronger effect = lower value 1.01 | locus YJL092W, strain hpr5, stronger effect = lower value 1.01 | locus YJL095W, strain BCK1 (second series), stronger effect = lower value 1.02 | locus YJL095W, strain BCK1, stronger effect = lower value 1.01 | locus YJL115W, strain asf1, stronger effect = lower value 0.993 | locus YJL129C, strain trk1, stronger effect = lower value 0.978 | locus YJL134W, strain LCB3, stronger effect = lower value 1.01 | locus YJL154C, strain vps35, stronger effect = lower value 1 | locus YJL164C, strain tpk1, stronger effect = lower value 1.02 | locus YJL166W, strain qcr8, stronger effect = lower value 0.994 | locus YJL168C, strain set2, stronger effect = lower value 1.01 | locus YJL187C, strain SWE1 (second series), stronger effect = lower value 1.02 | [5] 0.996 | [6] 0.987 | [7] 0.997 | locus YKL009W, strain mrt4, stronger effect = lower value 0.977 | locus YKL068W, stronger effect = lower value 1.01 | locus YKL085W, strain MDH1 (second series), stronger effect = lower value 1 | locus YKL085W, strain MDH1, stronger effect = lower value 1 | locus YKL160W, strain elf1, stronger effect = lower value 1.01 | [8] 1 | locus YKR001C, strain vps1, stronger effect = lower value 0.993 | locus YKR026C, strain gcn3, stronger effect = lower value 0.992 | locus YKR091W, strain srl3, stronger effect = lower value 1 | locus YLL001W, strain dnm1, stronger effect = lower value 1.01 | locus YLL026W, stronger effect = lower value 0.997 | locus YLL041C, strain sdh2, stronger effect = lower value 0.997 | locus YLR027C, strain aat2, stronger effect = lower value 0.984 | [9] 0.95 | locus YLR058C, strain SHM2, stronger effect = lower value 1.01 | locus YLR102C, strain apc9, stronger effect = lower value 1.02 | locus YLR221C, strain rsa3, stronger effect = lower value 0.991 | locus YLR258W, strain gsy2, stronger effect = lower value 1.01 | locus YLR262C, strain YPT6 (second series), stronger effect = lower value 0.998 | [10] 1 | locus YLR268W, strain sec22, stronger effect = lower value 1.01 | locus YLR320W, strain mms22, stronger effect = lower value 1 | locus YLR342W, strain FKS1, stronger effect = lower value 0.984 | locus YLR357W, strain rsc2, stronger effect = lower value 0.99 | locus YLR370C, strain arc18, stronger effect = lower value 1.01 | locus YLR371W, strain rom2, stronger effect = lower value 0.984 | locus YLR384C, strain iki3, stronger effect = lower value 0.999 | locus YLR418C, strain cdc73, stronger effect = lower value 1 | locus YML016C, strain PPZ1, stronger effect = lower value 0.999 | locus YML032C, strain rad52, stronger effect = lower value 1 | locus YML120C, strain ndi1, stronger effect = lower value 1.01 | locus YML124C, strain tub3, stronger effect = lower value 1.01 | locus YMR058W, strain fet3, stronger effect = lower value 1.01 | locus YMR078C, strain ctf18, stronger effect = lower value 1.01 | locus YMR125W, strain sto1, stronger effect = lower value 0.992 | locus YMR129W, stronger effect = lower value 1.01 | locus YMR205C, strain PFK2, stronger effect = lower value 0.982 | locus YMR223W, strain ubp8, stronger effect = lower value 1.01 | locus YMR231W, strain pep5, stronger effect = lower value 1 | [11] 1.02 | locus YMR307W, strain GAS1, stronger effect = lower value 0.975 | locus YNL067W, strain RPL9B, stronger effect = lower value 1.04 | locus YNL071W, strain lat1, stronger effect = lower value 0.996 | locus YNL128W, strain TEP1, stronger effect = lower value 1.02 | [12] 1.03 | locus YNL209W, strain ssb2, stronger effect = lower value 0.995 | locus YNL233W, strain BNI4, stronger effect = lower value 1 | locus YNL248C, strain rpa49, stronger effect = lower value 0.99 | locus YNL250W, strain rad50, stronger effect = lower value 1.02 | locus YNL271C, strain bni1, stronger effect = lower value 1.01 | locus YNL298W, strain CLA4, stronger effect = lower value 1.02 | locus YNL307C, strain MCK1, stronger effect = lower value 1.01 | locus YNL322C, strain KRE1 (second series), stronger effect = lower value 0.998 | [13] 1.01 | locus YNR049C, strain mso1, stronger effect = lower value 0.997 | locus YNR052C, strain pop2, stronger effect = lower value 1.02 | locus YOL012C, strain htz1 0.761 | locus YOL147C, strain pex11, stronger effect = lower value 1.01 | locus YOR001W, strain rrp6, stronger effect = lower value 0.984 | locus YOR061W, strain CKA2, stronger effect = lower value 1.01 | locus YOR069W, strain VPS5, stronger effect = lower value 1.01 | locus YOR070C, strain gyp1, stronger effect = lower value 0.993 | locus YOR080W, strain dia2, stronger effect = lower value 0.997 | locus YOR083W, strain WHI5, stronger effect = lower value 1.01 | locus YOR106W, strain vam3, stronger effect = lower value 1.02 | locus YOR136W, strain idh2, stronger effect = lower value 1.01 | locus YOR144C, strain elg1, stronger effect = lower value 1.01 | locus YOR184W, strain ser1, stronger effect = lower value 1.01 | locus YOR265W, strain rbl2, stronger effect = lower value 1.01 | locus YOR270C, strain vph1, stronger effect = lower value 1.03 | locus YOR290C, strain snf2, stronger effect = lower value 1.02 | locus YOR316C, strain cot1, stronger effect = lower value 1.01 | locus YPL051W, strain arl3, stronger effect = lower value 1.01 | [14] 0.989 | locus YPL078C, strain atp4, stronger effect = lower value 1.01 | locus YPL106C, strain sse1, stronger effect = lower value 0.988 | locus YPL240C, strain hsp82, stronger effect = lower value 1.01 | [15] 1.01 | locus YPR119W, strain clb2, stronger effect = lower value 1 | locus YPR141C, strain kar3, stronger effect = lower value 1.01 | locus YPR163C, strain tif3, stronger effect = lower value 1.01 | locus YPR167C, strain met16, stronger effect = lower value 1.01 | strain wtn01, stronger effect = lower value 0.997

CN1c2ccccc2C(=O)/C(=N/Nc2ccccc2F)S1(=O)=O
inactive: [1] 1 | [2] 1.02 | [3] 1.02 | locus YDR150W, strain NUM1, stronger effect = lower value 1.04 | locus YEL061C, strain CIN8, stronger effect = lower value 1.01 | [4] 1.02 | locus YHR030C, strain SLT2, stronger effect = lower value 0.991 | locus YHR087W, strain rtc3, stronger effect = lower value 1.01 | [5] 0.997 | [6] 1.01 | [7] 1.02 | [8] 1 | [9] 0.999 | locus YLR058C, strain SHM2 (second series), stronger effect = lower value 1.02 | locus YLR085C, strain ARP6, stronger effect = lower value 0.965 | [10] 1.01 | locus YML094W, strain GIM5, stronger effect = lower value 0.995 | locus YMR219W, strain ESC1, stronger effect = lower value 1.01 | [11] 1.01 | [12] 1.02 | locus YNL298W, strain CLA4 (second series), stronger effect = lower value 0.995 | [13] 1.01 | locus YNR030W, strain Alg12, stronger effect = lower value 0.997 | [14] 1.03 | [15] 0.993 | locus YPR135W, strain CTF4, stronger effect = lower value 1.06
